Screening results (PubChem BioAssay)
An excerpt weighted towards active compounds, which were near 1.6% of everything screened.
PABP FP inh: blocks human PABP binding to poly(A) RNA; P11940; 290,000 tested, 1% active; inhibition, % at 35 µM; AID 2014; fluorescence polarization;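 further: calls also rest on retests at 20 µM and on dose response follow-up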
PERK inh: blocks human PERK kinase | Q9NZJ5 | CHO PERK-DD fusion, SEAP luminescence translation reporter | inhibition, % at 5.6 µM | 220,000 tested, 0.17% active | AID 1416;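 active means inhibition above the mean inhibition of all tested compounds plus 3 SD, set separately per screening campaign, cut at about 2.9% in these data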;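 further: PERK kinase domain activated by AP20187 dimerizer at 100 nM; 0% = DMSO with dimerizer and 100% = rapamycin at 8.4 µM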
eIF4H FP inh: inhibitors of RNA binding by human eIF4H. Q15056. 290,000 tested, 0.94% active. eIF4H fluorescence polarization binding assay. AID 2012. inhibition, % at 35 µM;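 further: calls also rest on retests at 20 µM and on dose response follow-up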
eIF4E 4G PPI: blocks eIF4E binding to eIF4G | inhibition, % at 21.7 µM | AID 782 | P63073+Q04637 | 220,000 tested, 0.37% active | TR-FRET eIF4E-eIF4GI(517-606) binding, 2 h;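 active means inhibition above about 30%, limit read from the data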;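 further: 0% = full FRET control wells and 100% = background wells lacking eIF4GI fragment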
PABP1 MLLE inh: blocks PAM2 peptide binding to the PABP1 MLLE domain; P11940; GST-MLLE / FITC-PAM2 fluorescence polarization; inhibition, % at 20 µM; 360,000 tested, 0.36% active; in the data active means inhibition above about 35%, passing the limit was not always enough;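 further: plate controls were DMSO wells with GST-MLLE for no effect and wells lacking GST-MLLE protein for full effect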
* hit, by the source's call; ? = inconclusive; / = no result shown; + = active, no number; [ ] = remark or other dose. Unless noted, how the calls were made is not given here.

SMILES | PABP FP inh | PERK inh | eIF4H FP inh | eIF4E 4G PPI | PABP1 MLLE inh
CCN(CC)c1ccc(-c2c(C#N)c(N)nc(OC)c2C#N)cc1 | 71.9* | -0.8 | 60.4* | -24.9 | -7.6
CCO/C=C/C(O)(CNC(=O)c1ccc(C(C)(C)C)cc1)C(F)(F)F (stereo not drawn) | + | 0.8 | 99.4 | -3.4 | -10.9
COc1ccc(OC)c(-c2csc(NC(=O)Cc3ccc(F)cc3)n2)c1 | -10.9 | / | -11.9 | / | -0.8
CC(C)C(NC(=O)C(C)N1C(=O)c2ccccc2C1=O)c1ccccc1 (stereo not drawn) | 5.1 | / | -8.3 | / | 4.7
CC(=O)c1cnc(N(C)C)s1 | 8.5 | 2.0 | 0.1 | 2.8 | 6.2
O=C(N/N=C/c1ccc([N+](=O)[O-])o1)c1ccccc1NS(=O)(=O)c1cccs1 | 46.6* | 2.1 | 76.2 | -1.6 | -2.1
CCCOC(=O)Nc1nc2ccccc2o1 | 51.8* | 1.4 | 72.5* | -4.2 | 10.6
COc1ccc(CNC(=O)COC(=O)c2[nH]c(C)c(C(C)=O)c2C)cc1OC | / | / | / | / | -2.4
O=c1[nH]ncc(NCc2ccc(Cl)cc2)c1Cl | 52.8* | 0.3 | 0.5 | -1.5 | -9.9
Cc1cc2oc(=O)cc(CN3CCOCC3)c2cc1C | -1.8 | 0.3 | -2.9 | 3.9 | -8.1
Cc1ccccc1Cn1ccc(NC(=O)c2nn3cccnc3c2Cl)n1 | -3.5 | -1.5 | 9.0 | 1.0 | -118.4
COc1ccccc1NC(=S)NC(=O)C1CC1 | -0.3 | -0.4 | -5.1 | 12.3 | 19.7
N=C(N)N=Nc1c(O)[nH]c2ccc(Br)cc12 | 4.1 | 0.1 | -2.5 | 1.4 | -13.8
COC(=O)c1ccc(COC(=O)[C@@H]2CC(O)CN2S(=O)(=O)c2ccccc2[N+](=O)[O-])cc1 (stereo partly drawn) | / | / | / | / | 1.7
CO/N=C/C(c1ncc(C(F)(F)F)cc1Cl)S(=O)(=O)c1ccccc1 (stereo not drawn) | 7.4 | / | 8.3 | / | -1.1
CCOC(=O)c1c(NC(=S)Nc2cc([N+](=O)[O-])ccc2OC)sc2c1CCCCC2 | 22.5 | 0.5 | -2.2 | -2.1 | /
O=S(=O)(c1ccccc1)N1CCCC1c1cccs1 (stereo not drawn) | 1.0 | 0.4 | 2.2 | 97.5* | 13.3
Cc1ccc(S(=O)(=O)N2CCOCC2)cc1NC(=O)COC(=O)/C=C/c1ccco1 | / | / | / | / | 3.3
CCOC(=O)N1CCC(NC(=O)CS(=O)Cc2nc(-c3ccc(C)cc3)oc2C)CC1 (stereo not drawn) | -0.7 | / | -10.6 | / | 8.5
O=C1/C(=C/c2ccco2)Oc2c1ccc(O)c2CN1CCCCC1 | 0.5 | 0.6 | 99.7 | 6.7 | 69.9
CCOc1cccc(OCCCCn2ccnc2)c1 | 6.8 | -0.2 | -8.0 | 36.4* | 0.8
COc1ccc(/C=C/C(=O)OCC(=O)Nc2ncc(Cl)cc2Cl)cc1 | / | / | / | / | -1.0
CC(C)COc1ccc(-c2nn(-c3ccccc3)cc2/C=C2/SC(=S)N(CC(=O)O)C2=O)cc1 | 12.3 | / | 92.8* | / | -1.9
CCOc1ccc(C(=O)NC(C)(C)CC)cc1 | 69.1* | 0.6 | -3.8 | -7.1 | 0.1
CC(C)C1(C2CCCC2)NC(=O)NC1=O (stereo not drawn) | / | / | / | / | 9.5
SMILES | PABP FP inh | PERK inh | eIF4H FP inh | eIF4E 4G PPI | PABP1 MLLE inh
CC(NS(=O)(=O)c1ccccc1)C1CC2CCC1C2 (stereo not drawn) | / | / | / | / | -7.5
Cc1ccc2cc(C3CC(c4ccco4)=NN3C(=O)CCC(=O)O)c(Cl)nc2c1 (stereo not drawn) | 4.5* | -0.4 | ? | 9.0 | 11.9
C[C@@H]1CN([C@@H](C)CO)C(=O)CCCn2nncc2CO[C@@H]1CN(C)S(=O)(=O)c1cccc(C#N)c1 | / | / | / | / | -1.0
O=C(O)c1ccc(N2C(=O)CC(SC(=NCc3ccc4c(c3)OCO4)Nc3ccccc3)C2=O)cc1 (stereo not drawn) | -9.5 | 0.1 | -2.8 | 92.3* | -18.8
N#C/C(=C\c1ccc(C(=O)O)cc1)c1ccccn1 | 0.6* | 1.8 | 64.2* | 0.2 | -3.8
O=C(CN1C(=O)CSC1=O)Nc1ccccc1N1CCOCC1 | -6.0 | 3.1* | -6.2 | -0.4 | 3.3
Cn1nnnc1SCc1nc2scc(-c3ccc(Cl)cc3)c2c(=O)[nH]1 | 50.7* | 0.3 | 59.1* | -0.1 | -90.2
CCC(C)(C)n1nnnc1C(C(C)C)N(Cc1cccnc1)Cc1ccco1 (stereo not drawn) | -11.7 | 0.3 | -3.8 | 0.0 | -9.9
NS(=O)(=O)c1ccc(CCNC(=O)C(=O)c2cn(CC(=O)N3CCCC3)c3ccccc23)cc1 | 5.5 | / | -3.8 | / | 4.8
Cc1ccccc1Cn1c(C)cc(C)c(C#N)c1=O | 92.6* | 0.6 | + | 2.4 | -2.6
Cc1cc(=O)n(-c2ccc(C(=O)O)cc2)[nH]1 | + | 0.8 | 65.0* | -1.7 | 8.3
O=C(O/N=C\c1ccc(N2CCCCC2)c([N+](=O)[O-])c1)c1ccc(Cl)cc1Cl | -6.5 | 3.0* | -3.8 | 3.3 | 2.6
CCCSc1nnc(NC(=O)CSc2sc3c(O)cc(=O)[nH]c3c2C#N)s1 | 46.4* | / | 72.0* | / | 17.5
CCOC(=O)C1=NN(c2ccccc2)C(=O)C1 | -6.8 | 2.9* | -1.7 | 1.0 | 0.6
O=C1C2C3C=CC(C2C(=O)N1c1nccs1)C1C(=O)N(c2nccs2)C(=O)C31 (stereo not drawn) | -0.1 | 1.0 | 9.4 | -5.3 | 7.9
Cc1c(C(=O)OCCOC(C)C)[nH]c2c1C(=O)CC(c1ccco1)C2 (stereo not drawn) | -6.9 | 0.6 | 59.1* | -2.0 | -4.2
Cc1ccc(-c2nc(=O)[nH]c3ccc(Br)cc23)cc1 | 3.3 | / | 0.6 | / | 11.1
COCCn1c(C)cc(C(=O)COC(=O)c2cc3c(s2)CCC3)c1C | 77.2* | 1.2 | 90.9* | 0.6 | 4.9
CC1=C(C#N)C(=O)N(C2CCS(=O)(=O)C2)C(=O)/C1=C\c1ccc(C)o1 (stereo not drawn) | ? | 0.4 | ? | 37.7* | /
CC1=NNC(=O)C1Oc1ccccc1 (stereo not drawn) | 29.3 | 0.4 | 21.5 | 2.2 | 3.2
CCn1c(CSc2nc3ccccc3s2)nnc1SCC(=O)c1ccc(O)c(O)c1 | 9.9* | -0.7 | 51.6* | -1.2 | -56.8
C/C(=N\N=C1/SC(CC(=O)O)C(=O)N1c1ccccc1)c1ccc(C)cc1 (stereo not drawn) | 1.1 | / | -7.1 | / | 0.0
Cc1onc(-c2c(F)cccc2Cl)c1C(=O)NC(=S)NC1CCSC1=O (stereo not drawn) | -8.1 | -0.3 | -0.7 | 5.2 | 43.6*
COc1ccc(NC(=S)c2ccc3ccccc3n2)cc1 | -1.3 | / | -12.2 | / | 38.2*
CCOC(=O)c1c(/N=C/C2=C(O)CCCC2=O)sc2c1CCCC2 | 16.3 | 2.0 | 7.2 | -0.3 | 23.6
Cc1ccc(S(=O)(=O)N2CCCCC2)cc1NC(=O)COC(=O)c1ccc2c(c1)OCO2 | 61.3 | 0.9 | 2.0* | -0.7 | -3.4
COc1ccc(Nc2nc(N)nc(CSc3nccn3C)n2)cc1 | 70.1 | 0.2 | 89.8* | 0.7 | 15.2
COc1ccc(N=C2SC(CC(=O)Nc3ccccc3)C(=O)N2CC2CCCO2)cc1 (stereo not drawn) | -1.8 | -1.5 | -4.8 | 1.2 | 2.2
CCOc1ccccc1N(CC(=O)Nc1ccccc1Br)S(=O)(=O)c1ccccc1 | / | / | / | / | 12.3
CCN(CC)c1ccc(/C=C2\CCC(/C=C(/C#N)C(=O)Nc3ccccc3F)=C2N2CCOCC2)cc1 | / | / | / | / | -56.1
